Values joined by “and” are separate entries in the source; they are usually repeats but may differ in a detail not shown here. Identical values can stand only once. Results filed as inconclusive are left out. Entries that show only a call come without a potency. A number with no mark means an inactive call. Active and inactive are the calls of the source. Calls come from the whole dose curve; as a rule, active = well fitted cell-killing curve with a large enough effect in the repeat runs; inconclusive = weak or mixed curves, or effect the other way; inactive = flat fitted curve, though single readings scatter.
Experiments:
[1] = cAMP Responsive Elements (CRE) small molecule antagonists, cell-based qHTS assay: qHTS cell viability counter screen (AID 2060913); note: nearly all actives have a fitted effect of over 40% in size
Procedure, shortened: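 CRE-bla HEK293T cells were seeded in assay medium with 10% dialyzed FBS, incubated 18 hrs at 37 C, then exposed to compounds plus 0.25 uM final NKH477 for 3 hrs. Viability was read by CellTiter-Glo luminescence after 30 min, in the same wells.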

[2] = cAMP Responsive Elements (CRE) small molecule agonists, cell-based qHTS assay: qHTS cell viability counter screen (AID 2060914); note: nearly all actives have a fitted effect of over 50% in size
Procedure, shortened: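 In the same wells as the reporter read, viability of CRE-bla HEK 293T cells was quantified by CellTiter-Glo luminescence after a 3 h compound exposure.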
Potency is the fitted concentration of half-maximal effect.

| Structure (SMILES) | Potency [1] | Potency [2] | viability change, negative = cytotoxic [1] | activity change, negative = cytotoxicity [2] |
| --- | --- | --- | --- | --- |
| CC[N+](CC)(CC)Cc1ccccc1 | inactive | inactive |  |  |
| O=c1[nH]c(=O)n([C@H]2C[C@H](O)[C@@H](CO)O2)cc1C(F)(F)F | inactive | inactive |  |  |
| CCC(C)C(=O)OCCc1ccccc1 (configuration not stated) | inactive | inactive |  |  |
| CC(=O)OCC[N+](C)(C)C | inactive | inactive |  |  |
| CSc1ccc2c(c1)N(CCC1CCCCN1C)c1ccccc1S2 (configuration not stated) | 60.9 µM (active) | 60.9 µM (active) |  |  |
| CN1C(C)(C)CCCC1(C)C | inactive | inactive |  |  |
| C[N+](C)(C)CCOC(N)=O | inactive | inactive |  |  |
| CN1CCC[C@@H]1Cc1c[nH]c2ccc(CCS(=O)(=O)c3ccccc3)cc12 | inactive | inactive |  |  |
| C=C(C)C(=O)OCC(O)CO (configuration not stated) | inactive | inactive |  |  |
| O=c1cc[nH]cc1 | inactive | inactive |  |  |
| COC(CC(C)CCCC(C)(C)O)OC (configuration not stated) | inactive | inactive |  |  |
| C=C(c1ccc(C(=O)O)cc1)c1cc2c(cc1C)C(C)(C)CCC2(C)C | inactive | inactive |  |  |
| O=C(N[C@@H](Cc1ccccc1)[C@@H](O)C(=O)N1C[C@@H](O)[C@@H](O)C1)c1cc2cc(Cl)ccc2[nH]1 | inactive | inactive |  |  |
| CCNC(=O)NCc1cccc(Cl)c1 | inactive | inactive |  |  |
| CC1(C)[C@H](C(=O)O)N2C(=O)C[C@H]2S1(=O)=O | inactive | inactive |  |  |
| COc1nc(C)nc(N)n1 | inactive | inactive |  |  |
| Cc1ccc(C(C)(C)C)cc1 | inactive | inactive |  |  |
| O=C(O)CSCC(=O)NC1CCSC1=O (configuration not stated) | inactive | inactive |  |  |
| C=CC(=O)OCC(CO)(COCC(COC(=O)C=C)(COC(=O)C=C)COC(=O)C=C)COC(=O)C=C | 30.3 µM (active) | 42.7 µM (active) |  |  |
| Cc1ccc(S)cc1 | inactive | inactive |  |  |
| CCC(=O)c1ccc2c(c1)N(CCCN(C)C)c1ccccc1S2 | inactive | inactive |  |  |
| CCOC(=O)c1ccc(N)cc1 | inactive | inactive |  |  |
| c1ccc2occc2c1 | inactive | inactive |  |  |

| Structure (SMILES) | Potency [1] | Potency [2] | viability change, negative = cytotoxic [1] | activity change, negative = cytotoxicity [2] |
| --- | --- | --- | --- | --- |
| C[Si](C)O[Si](C)(C)O[Si](C)(C)O[Si](C)C | inactive | inactive |  |  |
| CCCCNc1ccc(C(=O)OCCN(C)C)cc1 | inactive | inactive |  |  |
| CCCCCCCCCCCCN1CCOCC1 | inactive | inactive |  |  |
| CC(=O)O[Si](C)(OC(C)=O)OC(C)=O | inactive | inactive |  |  |
| CCOc1cc(OCC)c(C(=O)CCC(=O)O)cc1OCC | inactive | inactive |  |  |
| O=C(O)c1cc(N=Nc2ccc([N+](=O)[O-])cc2)ccc1O | inactive | inactive |  |  |
| CC1=CP(=O)(c2ccccc2)CC1 (configuration not stated) | inactive | inactive |  |  |
| Cc1cccc(Nc2ccncc2S(=O)(=O)NC(=O)NC(C)C)c1 | inactive | inactive |  |  |
| c1ccc(CN(Cc2ccccc2)Cc2ccccc2)cc1 | inactive | inactive |  |  |
| C[C@]12CCC(=O)C=C1C=C[C@@H]1[C@@H]2CC[C@@]2(C)[C@H]1CC[C@@]21CCC(=O)O1 | inactive | inactive |  |  |
| COc1ccc2cc(C=O)ccc2c1 | inactive | inactive |  |  |
| CCCC/C=C/CCCCO | inactive | inactive |  |  |
| CCCCCOC(=O)c1ccc(O)cc1 | inactive | inactive |  |  |
| CCC1OCC(COc2ccc(Oc3ccccc3)cc2)O1 (configuration not stated) | inactive | inactive |  |  |
| CCOC(C)OCC | inactive | inactive |  |  |
| C[C@]12CCC(=O)C=C1[C@@H]1C[C@@H]1[C@H]1[C@@H]3[C@@H]4C[C@@H]4[C@@]4(CCC(=O)O4)[C@@]3(C)CC[C@@H]12 | inactive | inactive |  |  |
| CN1CCC(=C2c3ccccc3CCc3cccnc32)CC1 | inactive | inactive |  |  |
| C=Cc1ccccc1C=C | inactive | inactive |  |  |
| COc1ccc(C2CNC(=O)C2)cc1OC1CCCC1 (configuration not stated) | inactive | inactive |  |  |
| CC(=O)c1ccc(O)cc1 | inactive | inactive |  |  |
| OCc1ccccc1 | inactive | inactive |  |  |
| CC(C)(c1ccc(O)cc1)c1ccc(O)cc1 | inactive | inactive |  |  |
| O=C(O)c1ccc(O)cc1 | inactive | inactive |  |  |

| Structure (SMILES) | Potency [1] | Potency [2] | viability change, negative = cytotoxic [1] | activity change, negative = cytotoxicity [2] |
| --- | --- | --- | --- | --- |
| Oc1cccc(O)c1 | inactive | inactive |  |  |
| Clc1ccc2c(c1)CCc1cccnc1C2=C1CCNCC1 | inactive | inactive |  |  |
| C=COC(=O)C(C)(CC)CCC(C)C (configuration not stated) | inactive | inactive |  |  |
| COCCOC[C@H](CC1(C(=O)NC2CCC(C(=O)O)CC2)CCCC1)C(=O)Oc1ccc2c(c1)CCC2 (some centres not stated) | inactive | inactive |  |  |
| C=CC(=O)OCCCl | inactive | inactive |  |  |
| CC(C)O | inactive | inactive |  |  |
| CCCCCCCCCCCCCCCCCC[N+](C)(C)Cc1ccccc1 | 61.7 µM (active) | 55 µM (active) |  |  |
| CCOC(=O)NCCC[Si](OCC)(OCC)OCC | inactive | inactive |  |  |
| O=c1[nH]c(=O)c2[nH]c(=O)[nH]c2[nH]1 |  |  | -5.49% [at 8.39 µM] | 8.03% [at 8.39 µM] |
| O=S(=O)(O)c1ccc2ccccc2c1 | inactive | inactive |  |  |
| CC(C)(CCl)c1ccccc1 | inactive | inactive |  |  |
| C[Si](C)(C)O[Si](C)(C)O[Si](C)(C)C | inactive | inactive |  |  |
| Cc1cn([C@H]2C=C[C@@H](CO)O2)c(=O)[nH]c1=O | inactive | inactive |  |  |
| COC(=O)c1ccc(C(=O)OC)c(C(=O)OC)c1 | inactive | inactive |  |  |
| CC(CC(=O)O)CC(C)(C)C (configuration not stated) | inactive | inactive |  |  |
| c1cc(C(c2ccc(OCC3CO3)cc2)C(c2ccc(OCC3CO3)cc2)c2ccc(OCC3CO3)cc2)ccc1OCC1CO1 (configuration not stated) | inactive | inactive |  |  |
| CC(C)(O)C#CC(C)(C)O | inactive | inactive |  |  |
| O=C[C@@H](O)[C@H](O)[C@H](O)CO | inactive | inactive |  |  |
| Cc1ncc([N+](=O)[O-])n1CCO | inactive | inactive |  |  |
| CN(C)CC/C=C1\c2ccccc2Sc2ccc(Cl)cc21 | inactive | inactive |  |  |
| CCOc1ccc(NS(=O)(=O)c2ccc(N)cc2)nn1 | inactive | inactive |  |  |
| NC(=O)C1(N2CCCCC2)CCN(CCCC(=O)c2ccc(F)cc2)CC1 | inactive | inactive |  |  |
| CCC(C)SSC(C)CC (configuration not stated) | inactive | inactive |  |  |

| Structure (SMILES) | Potency [1] | Potency [2] | viability change, negative = cytotoxic [1] | activity change, negative = cytotoxicity [2] |
| --- | --- | --- | --- | --- |
| Nc1ccc(N)c(Cl)c1 | inactive | inactive |  |  |
| CN(C)CCOC(=O)C(c1ccccc1)C1(O)CCCC1 (configuration not stated) | inactive | inactive |  |  |
| C=CCOc1ccccc1OCC(O)CNC(C)C (configuration not stated) | inactive | inactive |  |  |
| NC[C@H]1O[C@H](O[C@H]2[C@H](O)[C@@H](O[C@H]3O[C@H](CO)[C@@H](O)[C@H](N)[C@H]3O)[C@H](N)C[C@@H]2N)[C@H](N)[C@@H](O)[C@@H]1O |  |  | -2.98% [at 18.9 µM] | -6.94% [at 18.9 µM] |
| CCN(CCC#N)c1ccc(N=Nc2ccc([N+](=O)[O-])cc2)cc1 | inactive | inactive |  |  |
| CCC(C)c1cc(C(C)(C)C)c(O)c(C(C)(C)C)c1 (configuration not stated) | inactive | inactive |  |  |
| COc1c2occc2cc2ccc(=O)oc12 | inactive | inactive |  |  |
| CC(C)c1cc2c(cc1S(=O)(=O)O)[C@@]1(C)CCC[C@@](C)(C(=O)O)[C@@H]1CC2 | inactive | inactive |  |  |
| Cc1cc(OCCOCC[N+](C)(C)Cc2ccccc2)ccc1C(C)(C)CC(C)(C)C | 54.2 µM (active) and 29.8 µM (active) | 60.8 µM (active) and 26.6 µM (active) |  |  |
| CCCCCCCCCCCCCCCCI |  |  | 12.3% [at 18.9 µM] | -9.53% [at 18.9 µM] |
| O=S1(=O)CCCO1 | inactive | inactive |  |  |
| CC(C(=O)O)c1ccc(-c2ccccc2)c(F)c1 (configuration not stated) | inactive | inactive |  |  |
| NC(=O)Cc1cccc2ccccc12 | inactive | inactive |  |  |
| C=Cc1ccc(C)cc1 | inactive | inactive |  |  |
| O=CC(=O)c1ccccc1 | inactive | inactive |  |  |
| O=C(OCCCCCOC(=O)c1ccccc1)c1ccccc1 | inactive | inactive |  |  |
| Cc1ccc(O)c(C(C)(C)C)c1 | inactive | inactive |  |  |
| CN(C)CCCN1c2ccccc2Sc2ccc(Cl)cc21 | inactive | inactive |  |  |
| CCCC(=O)Nc1ccc(OCC(O)CNC(C)C)c(C(C)=O)c1 (configuration not stated) | inactive | inactive |  |  |
| Cc1cc(=O)n(-c2ccccc2)n1C | inactive | inactive |  |  |
| COc1ccnc(CS(=O)c2nc3cc(OC(F)F)ccc3[nH]2)c1OC (configuration not stated) | inactive | inactive |  |  |
| CC1(C)C(O)C(C)(C)C1O (configuration not stated) | inactive | inactive |  |  |
| CN1CCN(CCCN2c3ccccc3Sc3ccc(S(=O)(=O)N(C)C)cc32)CC1 | inactive | inactive |  |  |

| Structure (SMILES) | Potency [1] | Potency [2] | viability change, negative = cytotoxic [1] | activity change, negative = cytotoxicity [2] |
| --- | --- | --- | --- | --- |
| CCCCN1CCCC1C(=O)Nc1c(C)cc(C)cc1C (configuration not stated) | inactive | inactive |  |  |
| CCOC(=O)COC(=O)c1ccccc1C(=O)OCC | inactive | inactive |  |  |
| CCCC(C)C=O (configuration not stated) | inactive | inactive |  |  |
| OC(CCN1CCCCC1)(c1ccccc1)C1CC2C=CC1C2 (configuration not stated) | inactive | inactive |  |  |
| O=C1c2ccccc2S(=O)(=O)N1CCCCN1CCN(c2ncccn2)CC1 | inactive | inactive |  |  |
| OCC(O)[C@@H](O)[C@H](O)[C@H](O)CO[C@H]1O[C@H](CO)[C@@H](O)[C@H](O)[C@H]1O (some centres not stated) | inactive | inactive |  |  |
| CNc1ncnc2nc[nH]c12 | inactive | inactive |  |  |
| CCOC(=O)[C@H](O)[C@@H](O)C(=O)OCC | inactive | inactive |  |  |
| CC(C)OC(=O)C(C)N(C(=O)c1ccccc1)c1ccc(F)c(Cl)c1 (configuration not stated) | inactive | inactive |  |  |
| C[Si](C)(C)O[Si](C)(C)C | inactive | inactive |  |  |
| O=C(O)CCCCCCCC(=O)O | inactive | inactive |  |  |
| COc1cccc(O)c1O | inactive | inactive |  |  |
| COC(=O)C(C)Oc1ccc(Oc2ncc(C(F)(F)F)cc2Cl)cc1 (configuration not stated) | inactive | inactive |  |  |
| COC(=O)/C=C/c1ccccc1 | inactive | inactive |  |  |
| CC(=O)NCCO | inactive | inactive |  |  |
| O=C(Nc1ccccc1SSc1ccccc1NC(=O)c1ccccc1)c1ccccc1 | inactive | inactive |  |  |
| CCCOc1ccc2nc(NC(=O)OC)[nH]c2c1 | inactive | inactive |  |  |
| CCOC(C)=O | inactive | 24.5 µM (active) |  |  |
| CCCCC(O)/C=C(C)/C=C/C=C/C(=O)N1CCCC1=O (configuration not stated) | inactive | inactive |  |  |
